From PubChem
IL-1B inflam inh: inflammasome signaling inhibition, IL-1 beta readout; THP-1 LPS/ATP IL-1B secretion, AlphaLISA, 16 h; hits give low values; hit rate 4.7% among 360,000; activity change, % at 57.5 µM; in the data active = activity change below about -50%; inconclusive = mostly about -30% to -49%
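Secreted IL-1B measured by AlphaLISA bead assay after 16 h compound exposure of THP-1 cells; compounds (final up to 57.5 uM) added 1 h before LPS (250 ng/mL) and ATP (1.25 mM) stimulation; lower signal means less secretion.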
ELG1 DNA repair: ELG1-dependent DNA repair inhibition | hit rate 2.3% among 330,000 | HEK293T ELG1-luciferase reporter, luminescence, 16 h; DNA damage induced by 5-fluorouridine | Potency, µM (titrated, usually from 46.1 µM), inactives show at the highest dose activity change, negative = inhibition, actives largely listed as inhibitors; also: potency is read from the fitted curve at half-maximal effect; nearly all actives have a fitted effect of over 55% in size
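Overnight (16 hr) co-exposure of 2,000 cells/well to 5-fluorouridine and compound at 37 °C preceded detection. Luciferase was quantified via ONE-Glo luminescence; loss of signal denotes inhibition.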
TDP1 cell noCPT: qHTS for Inhibitors of human tyrosyl-DNA phosphodiesterase 1 (TDP1): qHTS in cells in absence of CPT. DT40 Tdp1-/- hTDP1 cells, no CPT, ATP luminescence, 48 h. Potency, µM (series often up to 46.2 µM), for inactives: top-dose activity change, negative = growth inhibition, actives largely listed as inhibitors. hit rate 15% among 420,000; also: potency is read from the fitted curve at half-maximal effect; nearly all actives have a fitted effect of over 55% in size
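Growth kinetics read by CellTiter-Glo luminescence after ≥48 hr at 37 °C. Cells: DT40 Tdp1-/- stably carrying human TDP1, 400 per well, compound exposure in the absence of CPT (DMSO vehicle).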
DT40 TDP1 CPT: DT40-hTDP1 cell growth loss with CPT. AID 686979. chicken DT40 Tdp1-/-;hTDP1 cells + 20 nM CPT, ATP luminescence, 48 h. Potency, µM (titrated, usually from 46.2 µM), for inactives: at the highest dose activity change, negative = growth inhibition, usual class: inhibitors. hit rate 12% among 420,000; also: potency is read from the fitted curve at half-maximal effect; nearly all actives have a fitted effect of over 55% in size
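Chicken DT40 Tdp1-/- cells stably complemented with human TDP1 were seeded at 400 cells/well in medium containing 20 nM camptothecin, exposed to pin-transferred compounds, and grown at 37 °C for at least 48 hr. Viability was read as ATP luminescence.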
HT1080 IDH1KD tx: toxicity to HT-1080 IDH1 knockdown cells (counter line); HT-1080 IDH1 knockdown viability, ATP luminescence, 48 h; Potency, µM (top dose mostly 46.1 µM), inactives show top-dose activity, negative = toxicity, hits mostly cytotoxic; hit rate 2% among 360,000; AID 686971;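 also: potency is read from the fitted curve at half-maximal effect; 0% = DMSO wells and -100% = cell-free medium wells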
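Viability of IDH1-knockdown HT-1080 fibrosarcoma cells was assessed by CellTiter-Glo after 48 h at 37 °C with titrated compound; concentration-effect curves were classified by fit quality and response size.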
HT1080NT lethal: kills 2HG-producing HT-1080-NT fibrosarcoma cells | HT-1080-NT fibrosarcoma viability, CellTiter-Glo ATP luminescence, 48 h | Potency, µM (doses to about 46.1 µM), inactives show top-dose activity, negative = less viability, hits mostly cytotoxic | hit rate 1.6% among 360,000;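 also: NT is the 2HG producing partner of a matched IDH1 knockdown line; potency is read from the fitted curve at half-maximal effect; 0% = DMSO-treated cells and -100% = media-only wells without cells; nearly all actives have a fitted effect of over 55% in size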
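750 cells/well, RPMI + 5% FBS; 2 h settle, compound pin-transfer, 48 h at 37 degrees C. CellTiter-Glo 10 min RT, luminescence. Normalized to DMSO and media-only wells.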
Active calls of the source: *; i = inactive; u = inconclusive; x = no result shown. An excerpt weighted towards active compounds, which were near 19% of everything screened. Unless noted, calls follow the shape of the dose curve; as a rule, active = well fitted curve in the direction sought with a large enough effect; inconclusive = small, poorly fitted or top-dose-only effect, or another doubt; inactive = no such curve, though single readings can be large; an effect the other way counts as inactive or inconclusive. Unless noted, % is scaled to controls: 0 for no effect and ±100 for the full control effect.

SMILES	IL-1B inflam inh	ELG1 DNA repair	TDP1 cell noCPT	DT40 TDP1 CPT	HT1080 IDH1KD tx	HT1080NT lethal
CCN=c1sc(C(=O)NCCc2ccccc2)cc(=O)n1CC	-9.6	4.5%	18.4µM*	u	u	u
CC(=O)OC[C@@H]1CN(Cc2ccccc2)C[C@H](n2cnc3c(NCC(C)C)ncnc32)O1	1.0	x	u	u	0.0%	26.4%
CCN(CC)C(=O)COc1coc(CN2CCN(c3ccccc3F)CC2)cc1=O	16.0	2.6%	-3.9%	-7.9%	1.9%	-0.3%
CCc1nc(C)ccc1OCC(=O)N1CCc2c([nH]c3ccccc23)C1c1ccccn1 (stereo unspecified)	u	-1.9%	23.1µM*	20.6µM*	-17.7%	-11.6%
C=CC[C@@H](CC(=O)N(CCO)Cc1ccccc1)C(=O)NCCOC(=O)[C@@H](CC=C)Cc1ccc(F)cc1	-1.9	u	13µM*	20.6µM*	-1.1%	-2.5%
Cc1ccc(C)n1-c1ccc(-c2ccnc(N)n2)cc1	-83.2*	u	u	-29.7%	-1.0%	-5.3%
COCCNC(=O)c1ccc(N2CC3CC(C2)c2cccc(=O)n2C3)c(NC(=O)c2ccc(C(C)(C)C)cc2)c1 (stereo unspecified)	-14.5	x	u	-24.2%	1.9%	1.0%
COCCNC(=O)/C(C#N)=C/c1c(N2CCN(c3cccc(Cl)c3)CC2)nc2c(C)cccn2c1=O	u	u	23.1µM*	16.4µM*	-11.2%	u
Cc1c(C#N)c(NC(=O)COC(=O)c2cc(Cl)c3c(c2)OCCCO3)n(Cc2ccco2)c1C	x	x	-1.8%	u	x	x
NC(COCc1ccccc1)c1csc(Nc2ccc(C(=O)NCCO)cc2)n1 (stereo unspecified)	0.5	x	u	u	6.2%	-7.3%
O=c1cc(CCl)nc(Cc2c(Cl)cccc2Cl)[nH]1	-22.9	x	u	u	25.9µM*	23.1µM*
O=C(CN1C(=O)NC2(CCCCCC2)C1=O)c1ccc(OC(F)F)cc1OC(F)F	-15.6	-13.2%	u	u	-12.8%	-1.8%
O=C(COC(=O)[C@@H]1CCCN1S(=O)(=O)c1ccc(Cl)cc1)NCC(F)(F)F	0.9	-1.4%	-11.8%	-1.8%	14.6%	8.8%
COc1ccc(N2CCN(C(=O)CN(CCc3ccccc3)S(C)(=O)=O)CC2)cc1	-28.2	u	u	u	-6.1%	4.7%
O=c1cc(-c2ccccc2)nc(Cc2c(Cl)cccc2Cl)[nH]1	14.3	6.0%	20.7%	-2.0%	11.8%	12.5%
CC(C)NC(=O)C1CCCN(S(=O)(=O)c2ccc3c(ccn3C)c2)C1 (stereo unspecified)	x	x	-19.1%	-21.2%	x	x
CC(=O)COc1nc2c(c(-c3ccco3)c1C#N)CCc1ccccc1-2	12.6	8.2µM*	u	u	-28.6%	-21.4%
COc1ccc2[nH]c(=O)c(CN(Cc3cccs3)S(=O)(=O)c3cccc4nsnc34)cc2c1	-18.4	1.3µM*	10.3µM*	-112.4%	6.9%	-1.3%
Cc1ccc(C)c(N(CC(=O)NC2CCCCC2)C(=O)c2snc(C(N)=O)c2N)c1	33.2	-2.9%	9.4%	u	6.8%	13.5%
CCOC(=O)c1c(NC(=O)c2ccccc2C(=O)O)sc2c1CCCC2	-9.3	2.0%	-0.9%	-0.2%	-4.2%	-2.3%
Cc1ccccc1NC(=O)c1ccc(Nc2c([N+](=O)[O-])cc([N+](=O)[O-])c3ccccc23)cc1	i	18.4µM*	23.1µM*	u	-7.7%	-17.3%
CCN1CCN(c2ccc(S(=O)(=O)N3CCCCC3)cc2NC(=O)/C=C/c2ccc(OC(F)F)cc2)CC1	-84.0*	2.0%	u	u	-20.6%	-10.8%
C[C@H](c1ccccc1)N1C[C@H](COCc2ccccc2)Oc2cc(N3CCC[C@H]3C(N)=O)ccc2S1(=O)=O	-7.9	x	16.4µM*	u	u	-25.7%
CCc1ccc(NC(=O)C2CCCN(c3nn4cc(-c5ccc(OC)cc5)nc4s3)C2)cc1 (stereo unspecified)	x	x	13µM*	u	x	x
N#Cc1ccc(OC(=O)c2cc(-c3ccc4c(c3)OCCO4)on2)cc1	x	x	-10.0%	-1.9%	x	x
SMILES	IL-1B inflam inh	ELG1 DNA repair	TDP1 cell noCPT	DT40 TDP1 CPT	HT1080 IDH1KD tx	HT1080NT lethal
CCOc1ccccc1NC(=O)CC1Nc2ccccc2NC1=O (stereo unspecified)	35.2	-9.5%	u	13.7%	u	u
O=S(=O)(NCC1CCCO1)c1ccc(S(=O)(=O)N(Cc2ccc(F)cc2)C2CCCCC2)cc1 (stereo unspecified)	-2.4	x	u	u	1.2%	1.9%
CCOC(=O)c1ccc(N2C(=O)c3[nH]nc(-c4ccc(C)cc4)c3C2c2cccs2)cc1 (stereo unspecified)	x	x	16.4µM*	16.4µM*	x	x
CCCCN(CC)CCOc1cccc2ccccc12	x	x	u	-28.1%	x	x
CCc1ccc(NC(=O)[C@H](C)NC(=O)C2CCN(C(=O)[C@@H](N)Cc3ccccc3)CC2)cc1	-6.4	u	16.4µM*	u	-9.6%	-0.4%
Cc1c(C(=O)NCC2(c3ccccc3)CCOCC2)cnn1-c1nccc(-c2ccco2)n1	x	x	-23.0%	u	x	x
CCc1ccccc1NC(=O)c1nnn(-c2ccc(F)cc2)c1C	x	x	u	-17.1%	x	x
Cc1cc(NC(=O)CCc2nc3cccnc3n2Cc2cccs2)ccc1Br	x	x	20.6µM*	16.4µM*	x	x
COc1ccc(CN2CCc3c(c(=O)n4ncc(C(=O)N5CCN(c6ccccc6F)CC5)c4n3C)C2)cc1	x	x	8.2µM*	18.4µM*	x	x
COC(=O)C1=C(C(=O)OC)C(C(=O)OC)C(C(=O)OC)C(C(=O)OC)(C(=O)OC)C(C(=O)OC)=C1C(=O)OC (stereo unspecified)	-99.7*	x	2.59µM*	2.59µM*	u	-17.3%
CCn1c2c(c(=O)n3ncc(C(=O)N4CCN(c5ccc(Cl)cc5)CC4)c13)CN(Cc1ccc(OC)cc1)CC2	x	x	1.64µM*	2.31µM*	x	x
COc1ccccc1-c1ccc2c(c1)C(C)(Cc1cccc(C#N)c1)C(=O)N2 (stereo unspecified)	-9.5	x	16.4µM*	20.6µM*	u	u
CC(=O)NS(=O)(=O)c1ccc(NC(=O)c2ccc(Cl)cc2[N+](=O)[O-])cc1	38.0	4.6%	6.3%	5.6%	14.0%	2.1%
